According to PubChem BioAssay (Tox21):
Inconclusive results are not listed. A call without a number means that no potency is given here. Calls of active or inactive are those of the source. The call rests on the fitted dose curve; in most records, active means well fitted inhibition curve with a large enough effect in the repeat runs; inconclusive means weak or mixed curves; inactive means no such curve, though single readings can be large or run the other way.

Each compound was assayed against Cytochrome P450 2D6 (Homo sapiens) (UniProt P10635) (assay: Cytochrome P450 Family 2 Subfamily D Member 6 (CYP2D6) small molecule antagonists: luciferase reporter qHTS assay (AID 1671196; further: nearly all actives have a fitted effect of over 50% in size)). Conditions: P450-Glo CYP2D6 enzyme assay, luciferin luminescence, 1 h; series mostly up to 115 µM.
How it was run: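 Luminescence (RLU), read 20 min after detection reagent, indicated CYP2D6 conversion of proluciferin to luciferin during a 1 h NADPH-dependent reaction at room temperature.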
Potency means the concentration at half of the fitted maximal effect.

Sequence of Cytochrome P450 2D6 (Homo sapiens) (P10635 whole entry, looked up): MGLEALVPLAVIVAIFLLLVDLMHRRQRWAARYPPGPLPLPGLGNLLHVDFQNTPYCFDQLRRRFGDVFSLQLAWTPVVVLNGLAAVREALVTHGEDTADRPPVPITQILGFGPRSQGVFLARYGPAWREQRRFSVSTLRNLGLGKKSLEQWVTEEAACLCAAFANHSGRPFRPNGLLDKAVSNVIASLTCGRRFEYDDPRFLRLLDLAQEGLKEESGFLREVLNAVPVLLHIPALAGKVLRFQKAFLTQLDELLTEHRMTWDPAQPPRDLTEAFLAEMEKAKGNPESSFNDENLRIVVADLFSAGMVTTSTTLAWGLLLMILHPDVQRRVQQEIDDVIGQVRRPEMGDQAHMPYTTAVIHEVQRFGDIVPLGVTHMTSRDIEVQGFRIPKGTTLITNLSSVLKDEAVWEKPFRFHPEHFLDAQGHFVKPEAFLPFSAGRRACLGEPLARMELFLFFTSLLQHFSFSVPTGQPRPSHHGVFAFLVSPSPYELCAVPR

Structure (SMILES) | Potency
CC/C=C\CC1=C(C)CCC1=O | inactive
OCCC(F)(F)C(F)(F)C(F)(F)C(F)(F)C(F)(F)C(F)(F)C(F)(F)C(F)(F)F | inactive
CCCCCCOC(=O)CC | inactive
BrCc1cccc(Oc2ccccc2)c1 | 35.6 µM (active)
COc1cc(C(=S)N2CCOCC2)cc(OC)c1OC | inactive
CN(C)c1ccc(C=O)cc1 | inactive
COC(=O)c1ccccc1C(=O)c1ccc(OCCN2CCCCC2)cc1 | 15.5 µM (active)
CC(=O)c1sc(C)nc1C | inactive
COc1ccc(C2CNC(=O)C2)cc1OC1CCCC1 (stereo not given) | inactive
CCOc1cc(NC(C)=O)ccc1C(=O)OC | inactive
CCCCCCCCSCC | inactive

Each compound was assayed against Cytochrome P450 2C19 (Homo sapiens) (UniProt P33261) (assay: Cytochrome P450 Family 2 Subfamily C Member 19 (CYP2C19) small molecule antagonists: luciferase reporter qHTS assay (AID 1671197; further: nearly all actives have a fitted effect of over 65% in size)). Conditions: P450-Glo CYP2C19 enzyme, luciferin luminescence, 1 h; series mostly up to 115 µM.
How it was run: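 CYP2C19 P450-Glo, 1536-well qHTS. Cpd + enzyme/proluciferin substrate 10 min RT; + NADPH regen, 37C 1 h; stop with luciferin detection reagent, 20 min RT, luminescence (RLU). Pos ctrl ketoconazole.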

Sequence of Cytochrome P450 2C19 (Homo sapiens) (P33261 whole entry, looked up): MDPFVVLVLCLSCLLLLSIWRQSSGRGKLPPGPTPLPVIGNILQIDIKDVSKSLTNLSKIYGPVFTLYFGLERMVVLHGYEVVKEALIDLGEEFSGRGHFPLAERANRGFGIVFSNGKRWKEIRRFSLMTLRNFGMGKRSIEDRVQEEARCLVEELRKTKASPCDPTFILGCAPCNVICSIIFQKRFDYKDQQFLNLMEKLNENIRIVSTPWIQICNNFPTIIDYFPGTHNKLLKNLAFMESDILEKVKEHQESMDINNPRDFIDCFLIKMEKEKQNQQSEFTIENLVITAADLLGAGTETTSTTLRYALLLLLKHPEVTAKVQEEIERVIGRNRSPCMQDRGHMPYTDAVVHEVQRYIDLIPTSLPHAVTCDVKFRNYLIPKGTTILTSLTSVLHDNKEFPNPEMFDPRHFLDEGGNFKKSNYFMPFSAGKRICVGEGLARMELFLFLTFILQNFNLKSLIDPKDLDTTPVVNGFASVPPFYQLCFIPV

Structure (SMILES) | Potency
Cc1ccccc1N=O | inactive
CCCCCOC(=O)CCC | inactive
Oc1ccccc1-c1nnco1 | inactive
CCOCCOC(=O)/C=C/c1ccc(OC)cc1 | 34.7 µM (active)
Cc1ccc(S(=O)(=O)O)c(C)c1 | inactive
O=C(OCc1ccccc1)C(=O)OCc1ccccc1 | inactive
CC(C)N(c1ccccc1)C(C)C | inactive
CN(C)C(=O)CNC(=O)Cc1ccccc1 | inactive
CCC(C)(CCC(C)C)C(=O)O (stereo not given) | inactive
CCOC(=O)[C@H](CCc1ccccc1)N[C@@H](C)C(=O)N1C(=O)N(C)C[C@H]1C(=O)O | inactive
O=C1CC(c2ccc(Cl)cc2)CC(=O)N1 | inactive
C[C@H](CCC(=O)O)[C@H]1CC[C@H]2[C@@H]3C(=O)C[C@@H]4CC(=O)CC[C@]4(C)[C@H]3CC(=O)[C@]12C | inactive
CC1=CCC(C(C)C)=CC1 | inactive
CC(=O)Nc1ccc(S(=O)(=O)Nc2ccc([N+](=O)[O-])cc2)cc1 | 15.5 µM (active)
